Active and inactive are the calls of the source. Unless noted, the rule behind the calls is not given here.
Tests used:
[1] = tested on: Wnt5a (protein binding on small-molecule microarray); experiment: small molecules binding Wnt5a protein – biophysical, small-molecule microarray, 635/667 nm fluorescence, primary screen (AID 1142); details: 635 nm fluorescence, higher = more signal;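 note: fluorescence read at 667 nm with signal to noise per printed feature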
[2] = ATP-based viability of Huh7 replicon cells – cell-based, CellTiter-Glo luminescence, basal, 48 h, cytotoxicity control for HCV replication inhibitor project, primary screen (AID 1143); details: higher = more signal, called active from +8 up or from −8 down;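 note: Huh7 hepatoma cells carrying a hepatitis C replication reporter with no stimulus; test concentration not given here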
[3] = Pseudomonas biofilm growth suppression – PAO1 strain, BacTiter-Glo luminescence, LB-PBS, primary screen (AID 1144); details: P. aeruginosa PAO1 biofilm, 12 h, higher = more signal
[4] = basal CRE-LacZ reporter activity in PC12 – cell-based, unstimulated, primary screen (AID 1145); details: no forskolin, luminescence, 4.5 h, higher = more signal, called active from +8 up or from −8 down
[5] = forskolin-driven CRE-LacZ activity in PC12 – cell-based, CRE-LacZ reporter, forskolin-stimulated, primary screen (AID 1146); details: luminescence, 4.5 h, higher = more signal, called active from +8 up or from −8 down;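 note: PC12 cells with 6xCRE LacZ reporter stimulated by forskolin 10 µM; beta-galactosidase reporter signal reflecting CREB driven transcription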
[6] = molecular target: Streptavidin (Streptomyces avidinii) (UniProt P22629); experiment: compounds binding control protein streptavidin – biophysical, small-molecule microarray, 635/667 nm fluorescence, artefact control for SMM compound annotation, primary screen (AID 1147); details: higher = more signal;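 note: signal reflects streptavidin binding to arrayed compounds as a control protein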
[7] = probe aInhba binding on compound microarray – biochemical, small-molecule microarray, 635/667 nm fluorescence, primary screen (AID 1148); details: higher = more signal;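 note: score merges 667nm spot fluorescence with signal-to-noise for antibody binding to printed compounds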
[8] = molecular target: Torsin-1A (Homo sapiens) (UniProt O14656); experiment: TOR1A wild-type binding on microarray – cell lysate, small-molecule microarray, lysate, 635/667 nm, primary screen (AID 1149); details: COS7 hTOR1A-WT lysate, 635 nm fluorescence, higher = more signal
[9] = molecular target: Torsin-1A (Homo sapiens) (UniProt O14656); experiment: torsin A mutant lysate binding on microarrays – cell lysate, small-molecule microarray, COS7 lysate, 635/667 nm fluorescence, primary screen (AID 1150); details: COS7 hTOR1A mutant lysate, 635 nm fluorescence, higher = more signal;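 note: score pools 667 nm emission and signal to noise measuring lysate protein binding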
[10] = tested on: Sonic hedgehog protein (Shh); experiment: Sonic hedgehog microarray binding compounds – biochemical, small-molecule microarray, 635/667 nm fluorescence, primary screen (AID 1151); details: 635 nm fluorescence, higher = more signal;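 note: Shh protein binding to compounds spotted on small-molecule microarray slides; score combines spot fluorescence intensity with signal-to-noise across triplicate slides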
[11] = optical density shifts of acrAB sulA E. coli – strain DRC41, OD650, 48 h, E. coli filamentation inducer project, primary screen (AID 1152); details: higher = more signal, called active from +8 up or from −8 down;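 note: E. coli MC1000 strain DRC41 lacking acrAB efflux pump and sulA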
[12] = probe aLefty1 binding on compound microarray – biochemical, small-molecule microarray, 635/667 nm fluorescence, primary screen (AID 1153); details: higher = more signal;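 note: score merges spot fluorescence with signal-to-noise ratio from the scanned slide images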
[13] = plasmodial surface anion channel blockers, osmotic lysis – cell-based, P. falciparum Indochina, OD700, 1 h, primary screen (AID 1154); details: P. falciparum Indochina infected RBC osmotic lysis, higher = more signal, called active from +8 up or from −8 down
[14] = plasmodial surface anion channel blockers, osmotic lysis – cell-based, P. falciparum Indochina, OD700, 2 h, primary screen (AID 1155);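 note: lysis reports solute entry through the parasite surface anion channel PSAC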; details: P. falciparum Indochina infected erythrocytes, higher = more signal, called active from +8 up or from −8 down
[15] = changes in parasitized red cell lysis, either direction – P. falciparum Indochina, OD700, 3 h, PSAC antagonist project, primary screen (AID 1156); details: P. falciparum-infected erythrocytes, osmotic lysis, higher = more signal, called active from +8 up or from −8 down
[16] = plasmodial surface anion channel blockers, osmotic lysis – cell-based, P. falciparum Indochina, OD700, 18 h, primary screen (AID 1157); details: P. falciparum Indochina infected erythrocytes, osmotic lysis OD700, 18 h; higher = more signal, called active from +8 up or from −8 down
[17] = S6 kinase pathway phospho-S6 level changes – cell-based, A549, cytoblot, luminescence, serum-stimulated, primary screen (AID 1158); details: 5 h, higher = more signal;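 note: serum-stimulated A549 lung adenocarcinoma cells; signal is phosphorylated S6 detected by cytoblot immunostaining with HRP secondary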
[18] = molecular target: NADPH oxidase 2 (Homo sapiens) (UniProt P04839); experiment: compounds shifting NOX2 Amplex Red fluorescence – cell-based, HEK293-NOX2, PMA-stimulated, NOX inhibitor project, primary screen (AID 1159); details: 45 min, higher = more signal, called active from +8 up or from −8 down; note: test concentration not given here
[19] = molecular target: NADPH oxidase 4 (Homo sapiens) (UniProt Q9NPH5); experiment: compounds shifting NOX4 Amplex Red fluorescence – cell-based, HEK293-NOX4, tetracycline-induced, NOX inhibitor project, primary screen (AID 1160); details: HEK293-NOX4, Amplex Red H2O2 fluorescence, 45 min; higher = more signal, called active from +8 up or from −8 down
[20] = molecular target: NADPH oxidase 5 (Homo sapiens) (UniProt Q96PH1); experiment: compounds shifting NOX5 Amplex Red fluorescence – cell-based, HEK293-NOX5, NOX inhibitor project, primary screen (AID 1161); details: HEK293-NOX5, ionomycin, 45 min, higher = more signal
NADPH oxidase 5 (Homo sapiens), sequence (Q96PH1 whole entry, looked up): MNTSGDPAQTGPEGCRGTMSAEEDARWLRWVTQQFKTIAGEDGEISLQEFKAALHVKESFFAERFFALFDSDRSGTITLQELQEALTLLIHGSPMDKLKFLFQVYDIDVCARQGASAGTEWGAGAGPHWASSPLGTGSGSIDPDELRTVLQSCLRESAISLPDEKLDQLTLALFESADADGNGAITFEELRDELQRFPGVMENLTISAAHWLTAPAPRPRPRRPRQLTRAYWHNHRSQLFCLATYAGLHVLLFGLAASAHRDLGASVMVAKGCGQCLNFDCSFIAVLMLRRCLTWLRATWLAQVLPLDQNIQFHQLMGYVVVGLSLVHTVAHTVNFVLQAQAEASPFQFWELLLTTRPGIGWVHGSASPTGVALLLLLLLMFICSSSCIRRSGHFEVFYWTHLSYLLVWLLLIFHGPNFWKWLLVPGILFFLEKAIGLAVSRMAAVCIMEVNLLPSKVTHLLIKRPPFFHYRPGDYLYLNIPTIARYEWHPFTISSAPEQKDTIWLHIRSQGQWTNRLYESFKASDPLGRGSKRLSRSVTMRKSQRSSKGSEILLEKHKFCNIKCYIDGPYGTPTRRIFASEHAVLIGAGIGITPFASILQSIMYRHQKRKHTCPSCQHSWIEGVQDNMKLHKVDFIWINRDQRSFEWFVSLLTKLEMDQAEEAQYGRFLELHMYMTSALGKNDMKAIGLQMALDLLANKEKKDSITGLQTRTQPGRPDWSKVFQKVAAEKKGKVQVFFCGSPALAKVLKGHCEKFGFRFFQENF

NADPH oxidase 2 (Homo sapiens), sequence (P04839 whole entry, looked up): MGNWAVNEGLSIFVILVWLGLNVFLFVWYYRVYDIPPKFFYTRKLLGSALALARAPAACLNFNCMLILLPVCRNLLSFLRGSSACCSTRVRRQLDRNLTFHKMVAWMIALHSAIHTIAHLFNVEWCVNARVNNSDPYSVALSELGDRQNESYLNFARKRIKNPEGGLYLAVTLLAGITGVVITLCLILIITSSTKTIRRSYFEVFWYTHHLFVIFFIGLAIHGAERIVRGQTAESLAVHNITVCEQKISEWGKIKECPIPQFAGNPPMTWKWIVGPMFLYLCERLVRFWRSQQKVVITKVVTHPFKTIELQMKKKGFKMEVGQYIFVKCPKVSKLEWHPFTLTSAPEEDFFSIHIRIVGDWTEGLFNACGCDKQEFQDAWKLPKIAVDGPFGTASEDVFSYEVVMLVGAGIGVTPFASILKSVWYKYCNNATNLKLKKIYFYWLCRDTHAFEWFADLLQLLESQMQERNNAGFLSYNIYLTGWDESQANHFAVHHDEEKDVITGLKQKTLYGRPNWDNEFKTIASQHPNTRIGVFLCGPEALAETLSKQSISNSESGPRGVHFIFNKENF
Streptavidin (Streptomyces avidinii), sequence (P22629 whole entry, looked up): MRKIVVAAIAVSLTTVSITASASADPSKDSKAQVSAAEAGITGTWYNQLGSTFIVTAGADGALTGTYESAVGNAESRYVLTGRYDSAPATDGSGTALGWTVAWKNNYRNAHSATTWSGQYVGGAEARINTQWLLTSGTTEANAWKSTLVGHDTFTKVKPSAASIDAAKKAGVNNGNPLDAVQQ
Torsin-1A (Homo sapiens), sequence (O14656 whole entry, looked up): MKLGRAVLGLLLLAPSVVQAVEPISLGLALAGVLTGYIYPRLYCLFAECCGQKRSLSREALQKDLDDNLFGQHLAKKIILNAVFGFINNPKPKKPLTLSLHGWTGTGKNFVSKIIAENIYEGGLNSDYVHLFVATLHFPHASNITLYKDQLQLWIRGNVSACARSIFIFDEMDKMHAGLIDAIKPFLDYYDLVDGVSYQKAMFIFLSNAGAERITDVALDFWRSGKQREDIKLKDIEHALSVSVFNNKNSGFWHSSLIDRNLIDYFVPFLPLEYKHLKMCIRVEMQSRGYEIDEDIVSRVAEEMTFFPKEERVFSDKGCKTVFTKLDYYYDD
NADPH oxidase 4 (Homo sapiens), sequence (Q9NPH5 whole entry, looked up): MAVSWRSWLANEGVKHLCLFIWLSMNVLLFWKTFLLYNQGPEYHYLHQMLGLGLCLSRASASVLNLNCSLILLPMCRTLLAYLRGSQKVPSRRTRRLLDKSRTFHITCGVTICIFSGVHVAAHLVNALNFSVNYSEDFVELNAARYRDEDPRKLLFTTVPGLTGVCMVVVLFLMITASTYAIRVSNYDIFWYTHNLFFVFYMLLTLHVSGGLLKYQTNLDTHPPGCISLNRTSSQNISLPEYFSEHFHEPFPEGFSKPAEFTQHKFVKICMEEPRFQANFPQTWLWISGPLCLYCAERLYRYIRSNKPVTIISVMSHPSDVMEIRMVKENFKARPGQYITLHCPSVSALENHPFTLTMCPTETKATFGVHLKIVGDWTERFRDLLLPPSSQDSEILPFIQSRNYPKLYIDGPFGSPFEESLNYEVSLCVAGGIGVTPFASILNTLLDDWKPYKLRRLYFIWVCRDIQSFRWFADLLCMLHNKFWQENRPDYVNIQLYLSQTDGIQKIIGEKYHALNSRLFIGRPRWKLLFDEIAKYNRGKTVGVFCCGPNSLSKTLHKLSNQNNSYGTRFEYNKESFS

Row | Compound | composite z-score [1] | z-score [2] | z-score [3] | z-score [4] | z-score [5] | composite z-score [6] | composite z-score [7] | composite z-score [8] | composite z-score [9] | composite z-score [10] | z-score [11] | composite z-score [12] | z-score [13] | z-score [14] | z-score [15] | z-score [16] | z-score [17] | z-score [18] | z-score [19] | z-score [20]
1 | CN1C(=O)C2C=CC(C(O)c3ccc(F)cc3)N(N(c3ccccc3)c3ccccc3)C2C1=O (stereo not given) | -0.0512 | 0.319 (inactive) | -0.0417 (inactive) | -0.708 (inactive) | 0.677 (inactive) | 0.453 | 0.0047 | -0.182 | 0.361 | -0.647 | -1.46 (inactive) | -0.483 | 0.362 (inactive) | 1.27 (inactive) | 0.39 (inactive) | 1.17 (inactive) | -1.16 | -0.948 (inactive) | -1.82 (inactive) | -1.39
2 | COc1ccc(C#Cc2ccc3c(c2)[C@]2(C(=O)N3)[C@H](c3ccc(O)cc3)N3[C@H](c4ccccc4)[C@H](c4ccccc4)OC(=O)[C@H]3[C@@H]2C(=O)N2CCc3cc(OC)c(OC)cc3C2)cc1 | 0.636 | -0.678 (inactive) | -0.0604 (inactive) | 0.155 (inactive) | 0.102 (inactive) | 1.13 | -0.0521 | 0.135 | 0.0243 | 1.78 | -0.291 (inactive) | 0.156 | 0.276 (inactive) | 0.312 (inactive) | -0.205 (inactive) | 0.196 (inactive) | -0.0494 | 1.12 (inactive) | 0.579 (inactive) | -0.568
3 | COc1ccc(CCNC(=O)[C@@]2(c3ccc([N+](=O)[O-])cc3)CC(=O)N(CC34CC5CC(CC(C5)C3)C4)[C@@H]2c2ccc(CO)cc2I)cc1 | 0.522 | -5.87 (inactive) | -1.53 (inactive) | 0.378 (inactive) | -0.107 (inactive) | -0.0522 | -0.443 | 0.292 | 1.05 | 1.75 | 0.655 (inactive) | -0.223 | 16.3 (active) | 3.25 (inactive) | 3.61 (inactive) | 0.838 (inactive) | 3.37 | 0.675 (inactive) | -4.2 (inactive) | -3.66
4 | CN1C(=O)C2C=CC(C(O)c3ccccc3)N(N3CCCCC3)C2C1=O (stereo not given) | 0.691 | 0.573 (inactive) | -0.127 (inactive) | 0.819 (inactive) | 0.584 (inactive) | 0.479 | 0.0301 | 0.305 | 1.14 | -0.689 | -2 (inactive) | 0.0971 | 0.15 (inactive) | 0.913 (inactive) | 0.302 (inactive) | 0.827 (inactive) | -0.965 | -0.121 (inactive) | -1.01 (inactive) | -1.08
5 | CCOc1cc(C(O)C2C=CC3C(=O)N(c4ccccc4)C(=O)C3N2Nc2ccc(C(C)C)cc2)ccc1O (stereo not given) | 0.12 | -1.15 (inactive) | -0.941 (inactive) | 1.96 (inactive) | 0.193 (inactive) | 0.809 | -0.0375 | 0.159 | 0.57 | 0.323 | -1.97 (inactive) | 0.469 | 11.5 (active) | 1.8 (inactive) | 1.74 (inactive) | 1.42 (inactive) | -0.729 | -3.06 (inactive) | -4.82 (inactive) | -5.07
6 | COC(=O)[C@@]1(Cc2ccc(OC)cc2)[C@H]2c3cc(C(=O)N4CCCC4)n(CCSCCO)c3C[C@H]2CN1C(=O)c1ccccc1 | 0.631 | -0.974 (inactive) | 0.58 (inactive) | 1.34 (inactive) | 1.82 (inactive) | 0.532 | 0.257 | 0.396 | 1.45 | -0.623 | -1.34 (inactive) | 0.399 | 2.07 (inactive) | 0.142 (inactive) | -0.0464 (inactive) | 0.667 (inactive) | -0.0335 | 0.354 (inactive) | -1.04 (inactive) | -0.201
7 | CC(=O)NCCCC[C@@H]1NC(=O)[C@H]2C[C@@H](C(=O)NCCCCCNC(=O)CS)[C@@H](c3ccc(O)cc3)N2C1=O | 0.0736 | -0.47 (inactive) | -0.589 (inactive) | -0.122 (inactive) | -0.112 (inactive) | -0.502 | 0.0391 | 0.261 | -0.711 | 0.468 | -0.0078 (inactive) | -0.12 | 1.94 (inactive) | 0.811 (inactive) | -0.952 (inactive) | 0.425 (inactive) | -0.591 | 0.772 (inactive) | -2.06 (inactive) | -0.294
8 | COC(=O)C(CC#Cc1ccc2c(c1)[C@]1(C(=O)N2)[C@H](c2ccccc2OCCO)N2[C@H](c3ccccc3)[C@H](c3ccccc3)OC(=O)[C@H]2[C@@H]1C(=O)O)C(=O)OC | 0.231 | -0.323 (inactive) | -0.367 (inactive) | -0.375 (inactive) | 1.86 (inactive) | 0.517 | 0.29 | 0.19 | 1.14 | 0.279 | 0.456 (inactive) | 0.169 | 4.94 (inactive) | 0.569 (inactive) | -7.69 (inactive) | -0.0236 (inactive) | -0.13 | 1.79 (inactive) | -0.0833 (inactive) | 0.036

From PubChem BioAssay
